FAS TE block: FAS thioesterase domain inhibitors, primary screen, biochemical, fluorescence intensity, uHTS; recombinant FAS-TE, OMFH fluorogenic substrate, fluorescence endpoint; inhibition, % at 15 µM; actives 0.67% (n = 360,000);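 active = compounds whose normalised, plate-corrected inhibition of enzyme fluorescence in the single-dose primary screen is 50% or more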
PLCg1 inh: PLC-gamma1 enzyme inhibitors, primary screen, biochemical, fluorescence, purified enzyme; 1-phosphatidylinositol 4,5-bisphosphate phosphodiesterase gamma-1 (Homo sapiens), P19174; fluorogenic substrate; inhibition, % at 12.2 µM; actives 0.84% (n = 370,000); in the data active = inhibition above about 9.5%
PLCb3 inh: human PLC-beta3 inhibitors, primary screen, biochemical, fluorescence; 1-phosphatidylinositol 4,5-bisphosphate phosphodiesterase beta-3 (Homo sapiens), Q01970; Purified PLC-beta3, fluorogenic substrate; inhibition, % at 12.2 µM; actives 0.18% (n = 370,000); AID 720704, 2013; in the data active = inhibition above about 11%
H9c2 protect: cardioprotection against H2O2-induced cell death, primary screen, uHTS, H9c2 cells, ATPLite luminescence; H9c2 cardiomyocytes, H2O2 injury protection, 2 h; protection from H2O2 cell death, % at 20 µM; actives 0.63% (n = 360,000); AID 588492, 2011;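 active = compounds giving at least 50% protection of heart cells from peroxide-induced death in the single-dose screen, raw or plate-pattern-corrected value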
FAS-TE inh conf: FAS thioesterase domain inhibitors, confirmation, biochemical, fluorescence intensity, single concentration; shares compounds with FAS TE block; AID 624325, 2012; actives 45% (n = 2,300); recombinant FAS-TE, OMFH fluorogenic substrate; inhibition, % at 15 µM;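 active = compounds inhibiting the enzyme by at least 50% at 15 µM in any one of the replicates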
Numbers stand for hits; - = inactive; . = not tested or not shown. An excerpt weighted towards active compounds, which were near 2.2% of everything screened.

SMILES	FAS TE block	PLCg1 inh	PLCb3 inh	H9c2 protect	FAS-TE inh conf
COc1ccc(OC)c(/C=N/n2c(COc3ccccc3)n[nH]c2=S)c1	-	-	-	-	.
COC(=O)Cc1c([C@H](C)[C@@H](OC)c2ccccc2Br)nnn1Cc1ccccc1	.	-	-	.	.
COc1ccc([C@@H]2C[C@H]3[C@@H](CN2S(=O)(=O)c2ccccc2)C(=O)C[C@@H](c2ccc(OC)cc2)N3S(=O)(=O)c2ccccc2)cc1	76	-	-	-	-
CCCCNC(=O)C[C@H]1C[C@@]2(C(=O)OC)C(=C[C@H](C(C)C)O[C@@H]2C2CC2)N(Cc2ccc3c(c2)OCO3)C1=O	.	-	-	.	.
COc1cc(NC(=O)CCC2CCCC2)cc(-n2cnnn2)c1	60	-	-	-	-
C#CCN(C[C@H]1[C@H](OC(=O)Nc2c(C)noc2C)[C@H](OC(=O)Nc2c(C)noc2C)CN(C(=O)OC(C)C)N1C(=O)OC(C)C)S(=O)(=O)c1ccc(C)cc1	.	-	-	.	.
Cc1ccc(NC(=O)c2cccc(NC3=NC4CS(=O)(=O)CC4S3)c2)cc1C (stereo unspecified)	-	-	-	-	.
COc1cccc(-c2cc(C(=O)Nc3ccc([N+](=O)[O-])cn3)c3ccccc3n2)c1	51.5	-	-	-	-
CC1CCN(c2nc(Cl)nc(Nc3ccc([N+](=O)[O-])cc3)n2)CC1	54	-	-	-	-
COc1ccccc1Nc1nnc(SCc2nnc(-c3cc(OC)c(OC)c(OC)c3)o2)s1	-	-	-	-	.
Cc1ccc(CNC(=O)CCCCCNc2nc(=S)[nH]c3ccccc23)cc1	.	-	-	.	.
Cc1ccc(C)c(N2CCN(S(=O)(=O)c3ccc4c(c3)CC(C)N4C(=O)C3CC3)CC2)c1 (stereo unspecified)	54	-	-	-	-
CSc1nc2ccccc2n1Cc1cccc([N+](=O)[O-])c1	58.6	-	-	-	-
Cc1ccc(C(=O)N2CCC3(CC2)Oc2ccc(F)cc2C(=O)C32CC(c3ccccc3)=NO2)s1 (stereo unspecified)	72	-	-	-	-
COc1cc(/C=C/c2ccc3cccc(O)c3n2)cc(OC)c1OC	-	-	-	-	.
C[C@]1(C(=O)NCc2cc(F)cc(C(F)(F)F)c2)C=C[C@@H](Cc2ccccc2)N1C(=O)c1ccccc1	68.2	-	-	-	-
COc1cc(NC(=O)CCCl)cc(-n2cnnn2)c1	-	-	-	-	.
Cc1c(CN2CCN(c3ncc(Cc4ccccc4)cn3)CC2)c(=O)n(-c2ccccc2)n1C	.	-	-	.	.
Cc1ccc(S(=O)(=O)N(Cc2c(F)cccc2Cl)C(=O)N2CCN(C)CC2)cc1	-	-	-	-	.
O=C(NC1CCCCC1)N(c1ccccc1)c1nnc(-c2cccc([N+](=O)[O-])c2)s1	70	-	-	-	63
N#Cc1cccc(-n2c(-c3ccccc3)nnc2-c2ccccc2)c1C#N	58	-	-	-	-
COC(=O)[C@]12C[C@H](CC(=O)N3CCN(C(=O)c4ccco4)CC3)C(=O)N(CCc3ccc(OC)c(OC)c3)C1=C[C@H](C1CCCC1)O[C@@H]2C	.	-	-	.	.
CCOC(=O)[C@@H]1[C@H]2COc3ccc(Br)cc3[C@@H]2N2C(=O)N(c3cccc(Cl)c3)C(=O)[C@@]12C	73	-	-	-	52
CCOc1cc(CCNC(=O)c2cc3ccsc3n2C)ccc1OC	.	-	-	.	.
O=C(c1nn2c(C(F)(F)F)cc(-c3cccs3)nc2c1Br)N1CCCc2ccccc21	59	-	-	-	-
O=C1NC(=S)S/C1=C\c1cc2ccccc2nc1N1CCCCC1	69	-	-	-	51
COc1cccc(C2CC(c3cccs3)=NN2C(=O)CSC2=NN3CCCC(=O)N=C3S2)c1OC (stereo unspecified)	-	-	-	-	.
Cc1ccc(C(=O)Nc2cccc(S(=O)(=O)N3CCCCC3)c2)cc1[N+](=O)[O-]	53	-	-	-	-
CN(C)S(=O)(=O)c1ccc(-c2csc(-c3cccnc3)n2)cc1	75	-	-	-	78
COc1cc(/C=N/Nc2nc(Nc3ccccc3)nc(N3CCOCC3)n2)ccc1OC(=O)c1ccco1	67	-	-	-	-

Assay outcomes from PubChem.
